Screening results deposited in PubChem by National Center for Advancing Translational Sciences (NCATS).
DRD3 antagonist = qHTS of D3 Dopamine Receptor Antagonist: qHTS | D(3) dopamine receptor (Homo sapiens), P35462 | D3R cells, DiscoveRx beta-arrestin luminescence, antagonist mode; active compounds read low | max response, negative = inhibition, % | 360,000 compounds, 2.5% hits; in the data active = max response below about -50%; inconclusive = no clear call, values can overlap the other calls
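Cells expressing the human receptor were seeded at 1500 cells/well, incubated overnight at 37 degrees C in 5% CO2, then exposed to library compounds with dopamine controls for 90 minutes at 37 degrees C before luminescent detection.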
D1 potentiator = Potentiators of Human D1 Dopamine Receptor: qHTS. D(1A) dopamine receptor (Homo sapiens), P21728. HEK293 TREx D1 cells, calcium flux, dopamine EC20 potentiation. potentiation, % at 10 µM. 360,000 compounds, 0.036% hits; in the data active = potentiation above about 30%
Target sequence (P21728 whole entry, looked up): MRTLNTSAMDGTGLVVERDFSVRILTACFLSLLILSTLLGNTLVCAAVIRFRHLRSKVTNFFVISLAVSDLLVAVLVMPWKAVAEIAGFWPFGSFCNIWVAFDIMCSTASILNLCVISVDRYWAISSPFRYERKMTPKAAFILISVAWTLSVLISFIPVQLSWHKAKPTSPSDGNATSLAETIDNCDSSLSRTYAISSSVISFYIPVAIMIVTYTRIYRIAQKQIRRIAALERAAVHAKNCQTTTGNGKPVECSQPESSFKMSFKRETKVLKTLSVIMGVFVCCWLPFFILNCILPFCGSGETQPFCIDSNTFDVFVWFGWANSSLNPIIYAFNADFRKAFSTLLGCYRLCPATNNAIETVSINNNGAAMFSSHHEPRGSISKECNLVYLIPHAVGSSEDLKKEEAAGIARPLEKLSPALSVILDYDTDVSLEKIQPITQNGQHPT
D3 ag = qHTS of D3 Dopamine Receptor Agonist: qHTS; D(3) dopamine receptor (Homo sapiens), P35462; 410,000 compounds, 0.58% hits; max activation, %; D3R DiscoveRx beta-arrestin cells, luminescence, 90 min; in the data active = max activation above about 30%
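Agonist-mode cell screen: cells plated at 1500/well and incubated overnight at 37 °C, then exposed to library compounds for 90 min at 37 °C. Detection reagent was added for 30–60 min at room temperature, and luminescence was read.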
D1 antagonist = Antagonist of Human D 1 Dopamine Receptor: qHTS | D(1A) dopamine receptor (Homo sapiens), P21728 | HEK293 TREx D1 cells, calcium flux, dopamine EC80; active compounds read low | activity change, negative = inhibition, % at 10 µM | 360,000 compounds, 3.2% hits | AID 504652, 2011; in the data active = activity change below about -30%
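Allosteric or orthosteric antagonism assessed as attenuation of the calcium response to EC80 dopamine, added 180 s after compound, in induced HEK293 Trex D1 cells loaded with no-wash calcium dye.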
D1 ag = Allosteric Agonists of the Human D1 Dopamine Receptor: qHTS | D(1A) dopamine receptor (Homo sapiens), P21728 | HEK293 T-REx D1 cells, calcium flux, agonist mode | activation, % at 2 µM | 360,000 compounds, 1% hits; in the data active = activation above about 30%
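Inducible HEK293 T-REx D1 cells, force-coupled to calcium signalling, were plated at 4000 cells/well with tetracycline and held overnight at 30 C. After no-wash calcium dye loading, compound-evoked calcium rise over 180 s flagged agonists.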
Hits are given with their value; n = inactive; u = inconclusive; x = not tested or not shown. Sampled rows, rich in hits. Any-hit rate of the full collection: about 6.1%.

SMILES	DRD3 antagonist	D1 potentiator	D3 ag	D1 antagonist	D1 ag
O=[N+]([O-])c1ccc(Nc2ccccc2)c2nonc12	n	n	n	n	n
O=C(CN1CCN(c2ccc(O)cc2)CC1)Nc1ccc(S(=O)(=O)N2CCCC2)cc1	n	x	98	x	x
Cc1cccn2c(Nc3ccc4c(c3)OCCO4)c(-c3ccc(Br)o3)nc12	x	n	44.2	n	n
C=C1CCN([C@@H](CC(C)C)C(=O)NCCC(C)C)S(=O)(=O)c2ccccc21	-50.2	x	n	x	x
CCN1C(=O)c2ccccc2C1Nc1ccc(OCCN2CCCCC2)cc1 (centres undefined)	x	x	n	x	x
CCCc1cc(C(=O)Nc2nccs2)cs1	-51	n	n	n	n
O=C(COC(=O)C1=COCCO1)NCc1ccc(F)cc1	n	n	n	n	n
CC1(C(=O)N2CCCCC2)CCN1C(=O)c1ccccc1CCc1ccccc1 (centres undefined)	n	x	n	x	x
N#CC1=C(N)C(C#N)(C#N)C(c2cccnc2)C2CN(C(=O)OCc3ccccc3)CC=C12 (centres undefined)	-74	n	n	n	n
CC(C)c1cnc2c(c1SCC(=O)NCc1ccccc1Cl)c(=O)n(C)c(=O)n2C	x	n	n	n	n
O=C(CCn1c(=O)c2ccccc2n(Cc2cccnc2)c1=O)NCc1ccc2c(c1)OCO2	-59.4	n	n	n	n
Cc1ccc(C)c(CSCc2nc3ccccc3[nH]2)c1	n	n	n	n	n
COc1cc(C)c(Cl)cc1S(=O)(=O)NCCc1c(C)[nH]c2ccccc12	x	n	n	n	n
COc1ccc(CN2CCNC(=O)C2CC(=O)NC2CCCCCC2)c(F)c1 (centres undefined)	-69	n	n	n	n
CSc1ccccc1NC(=O)CSc1nnc(CNC(=O)c2ccccc2F)n1C	n	x	n	n	48
COc1ccc(N2CCN(c3ccc(N4C(=O)COCC4=O)cc3[N+](=O)[O-])CC2)cc1	n	n	n	-31	n
Cc1cccc(N2CCCn3c2nc2c3c(=O)n(CC(=O)OCc3ccccc3)c(=O)n2C)c1	x	n	x	-55.1	n
CCCN(C)C1CN(Cc2cn(CCCC(=O)OC)nn2)S(=O)(=O)C1 (centres undefined)	n	x	n	x	x
COC(=O)c1c(-c2ccc(S(C)(=O)=O)cc2)sc2ccc(OC)cc12	n	x	n	x	x
CCN1C(=O)/C(=C2/C=CC=CN2C)SC1=S	n	n	n	-33	n
O=C(NCCNC(=O)c1ccco1)c1ccc(Cl)c(Cl)c1	n	x	n	n	n
O=C(O)c1cc(-n2c(/C=C\c3ccc(F)cc3)nc3ccccc3c2=O)ccc1Cl	x	n	n	-32	n
CCc1ccc(-c2nc(CN3CCC(C(=O)NCCN(CC)c4ccccc4)CC3)c(C)o2)cc1	n	n	n	n	32.2
Cc1cc(C)nc(Nc2ccccc2F)n1	n	n	n	n	n
COc1cc(Nc2nc3ccccc3nc2NS(=O)(=O)c2ccc([N+](=O)[O-])cc2)cc(OC)c1OC	n	n	n	-74	n
SMILES	DRD3 antagonist	D1 potentiator	D3 ag	D1 antagonist	D1 ag
CCOCCn1c(SCc2ccc(C)cc2)nc2c1c(=O)[nH]c(=O)n2C	n	n	n	-38	n
COC(=O)Cc1cc(=O)n2[nH]c(C)cc2n1	-51.9	n	n	x	n
Cn1c(=O)c2c(n3cnnc13)-c1ccccc1CC21CCCC1	-56.4	n	n	n	n
CCN1C(=O)/C(=c2\o/c(=C3\C=Cc4ccccc4N3CC)c(=O)n2CC)SC1=S	n	n	n	n	n
CC(C)C[C@H]1CN([C@@H](Cc2ccc(O)cc2)CN2CCC[C@H]2CN2C(=O)C(=O)NC[C@@H]2Cc2ccc(O)cc2)C(=O)C(=O)N1CCc1ccccc1	n	x	n	x	x
Nc1nc(COC(=O)c2ccc3c(c2)OCCO3)nc(Nc2ccccc2)n1	n	n	n	-31	33
O=C1CC(c2ccccc2)CC(O)=C1C=NCc1ccccc1 (centres undefined)	n	n	n	n	n
CSc1ccc(OC2(C)CCN(Cc3ccccc3)C2)cc1 (centres undefined)	-73	x	n	x	x
COC(=O)c1ccccc1NC(=O)C1=C(C)C(=O)OC12CCCCCC2	x	n	n	n	n
